High-throughput results: PubChem, several laboratories
The list is not random: actives were taken first. Their share in the collection is about 0.76%.
Mtb bLac sens = beta-lactam sensitization of Mtb H37Rv, H37Rv; M. tuberculosis H37Rv growth with meropenem, percent inhibition; inhibition, % at 25 µM; 330,000 compounds, 0.27% hits; AID 434955, 2010; call rule not given here;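 further: growth measured after seven days incubation then overnight dye step; 0% = bacteria only wells and 100% = bacteria with antibiotic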
FadD28 FP inh = inhibitors of FadD28 bisubstrate probe binding, primary screen, biochemical, fluorescence polarization, single point; 360,000 compounds, 0.22% hits; Mycobacterium tuberculosis FadD28 fatty-acid-AMP ligase; inhibition, % at 12.5 µM; in the data active means inhibition above about 8.5%, passing the limit was not always enough
Vc quorum ag = inducers of Vibrio cholerae quorum light production without autoinducers, primary screen, BH1578 luxS cqsA deficient, single point. V. cholerae BH1578 lux reporter, luminescence, 6 h. AID 588436, 2011. activation, % at 18.7 µM. 350,000 compounds, 0.16% hits; in the data active means activation mostly above about 9.7%, no sharp cut-off
PrP UTR inh = inhibition of PrP 5' UTR reporter expression; cell-based PrP 5' UTR mRNA reporter, plate reader; inhibition, % (no concentration beside the values); 340,000 compounds, 0.35% hits; in the data active means inhibition above about 52%; further: 0 = median of the neutral control wells
Mtb UGM inh = M. tuberculosis UGM enzyme inhibitors, primary screen, biochemical, fluorescence polarization, single point. UDP-galactopyranose mutase (Mycobacterium tuberculosis (strain ATCC 25618 / H37Rv)), …. purified UGM, fluorescence polarization probe displacement. inhibition, % at 10 µM. 320,000 compounds, 0.06% hits; in the data active means inhibition above about 10%, passing the limit was not always enough
Rv3671c inh = Rv3671c serine protease inhibitors, primary screen, biochemical, fluorescence polarization, M. tuberculosis H37Rv; inhibition, % at 5.96 µM; 320,000 compounds, 0.048% hits; in the data active means inhibition above about 38%;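 further: extracellular domain of Rv3671c used as enzyme; 0% = enzyme with DMSO and 100% = no enzyme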
Target sequence (P9WHR9 whole entry, looked up, the tested form may be a part): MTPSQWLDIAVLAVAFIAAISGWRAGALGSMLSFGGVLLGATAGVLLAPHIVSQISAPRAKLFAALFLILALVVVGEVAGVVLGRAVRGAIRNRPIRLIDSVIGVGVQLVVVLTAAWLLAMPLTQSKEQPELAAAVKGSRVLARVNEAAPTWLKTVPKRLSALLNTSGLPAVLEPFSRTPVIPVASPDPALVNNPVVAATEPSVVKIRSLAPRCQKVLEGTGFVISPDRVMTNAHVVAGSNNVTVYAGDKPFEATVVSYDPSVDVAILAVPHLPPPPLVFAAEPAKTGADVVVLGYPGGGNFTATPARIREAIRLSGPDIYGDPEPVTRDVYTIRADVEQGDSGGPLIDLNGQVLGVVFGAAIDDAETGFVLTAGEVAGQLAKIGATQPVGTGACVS
* hit, by the source's call.

O=C(CCN1C(=O)/C(=C/c2ccco2)SC1=S)Nc1ccc(C(=O)O)c(O)c1 was read as Mtb bLac sens 27, FadD28 FP inh 11*, Vc quorum ag 0, PrP UTR inh 3, Mtb UGM inh 1 and Rv3671c inh -19.
`NC(=O)C1=C(c2ccccc2)c2ccccc2C1=O` gave FadD28 FP inh 0, Vc quorum ag 43* and PrP UTR inh -6.
O=C1/C(=C/C=C/c2ccco2)SC(=S)N1NS(=O)(=O)c1ccccc1 was read as Mtb bLac sens 1, FadD28 FP inh 47*, Vc quorum ag 0, PrP UTR inh -2, Mtb UGM inh -1 and Rv3671c inh 5.
Screening Nc1nnc(SCCCOc2ccc(F)cc2)s1 returned Mtb bLac sens 4, FadD28 FP inh 13*, Vc quorum ag inactive, PrP UTR inh -18, Mtb UGM inh 2 and Rv3671c inh -5.
`Cc1ccc(C2=CC(=O)C[C@H](c3ccc4c(c3)OCO4)C2)cc1` gave Mtb bLac sens 46, FadD28 FP inh -3, Vc quorum ag 7, PrP UTR inh -6, Mtb UGM inh 3 and Rv3671c inh -16.
`O=c1[nH]c(=O)n(Cc2ccccc2)c2nc(-c3ccco3)cc(C(F)(F)F)c12` gave Mtb bLac sens -7, FadD28 FP inh 2, Vc quorum ag 27*, PrP UTR inh -2, Mtb UGM inh 3 and Rv3671c inh -3.
c1cc2c(cc1-c1csc(NNC3=NCCCCC3)n1)OCCO2 was read as Mtb bLac sens 2, Mtb UGM inh 1 and Rv3671c inh -6.
Screening Cc1cccc(NC(=O)NNC(=O)c2ccc3ccccc3c2O)c1 returned Mtb bLac sens 7, FadD28 FP inh 8.5*, Vc quorum ag inactive, PrP UTR inh -30 and Mtb UGM inh 1.
`O=[N+]([O-])c1c(Nc2ccc(Br)cc2)ccc2nonc12` gave Mtb bLac sens 0, FadD28 FP inh 1, Vc quorum ag -1, PrP UTR inh -12, Mtb UGM inh -1 and Rv3671c inh 9.
O=C1C(=O)C(Cl)=C(Cl)C(Cl)=C1Cl was read as FadD28 FP inh 11*.
`COc1ccc(Cc2nnc(SCC(=O)N(C)CC(=O)Nc3ccc(C)cc3)o2)cc1` gave Mtb bLac sens 2, FadD28 FP inh -5, Vc quorum ag 29*, PrP UTR inh -8, Mtb UGM inh -1 and Rv3671c inh -3.
For CCOc1ccc(S(=O)(=O)N2CC(=O)Nc3ccccc32)cc1 the results were Mtb bLac sens inconclusive, Vc quorum ag inactive, PrP UTR inh -20, Mtb UGM inh 1 and Rv3671c inh 2.
Screening CSc1nc(C)cc(Oc2ccccc2)n1 returned Mtb bLac sens 0, FadD28 FP inh -1, Vc quorum ag -1, PrP UTR inh -11, Mtb UGM inh 0 and Rv3671c inh 8.
`COc1ccc(NC(=O)C(=O)NCCO)cc1Cl` gave Mtb bLac sens -1, FadD28 FP inh 0, Vc quorum ag 0, PrP UTR inh -16, Mtb UGM inh 2 and Rv3671c inh 4.
`Cc1cccc(OCC(=O)N/N=C\c2cn(C)c3ccccc23)c1` gave Mtb bLac sens 34, FadD28 FP inh 41*, Vc quorum ag 1, PrP UTR inh -43, Mtb UGM inh 0 and Rv3671c inh -8.
For O=C(CN1C(=O)/C(=C\c2ccco2)SC1=S)Nc1ccc(O)cc1C(=O)O the results were Mtb bLac sens 1, FadD28 FP inh 36*, Vc quorum ag 0, PrP UTR inh -11, Mtb UGM inh -2 and Rv3671c inh 6.
Screening Cc1cc(C)n(C(=O)c2cc3ccccc3c(=O)o2)n1 returned Mtb bLac sens 0, FadD28 FP inh 0, Vc quorum ag 17*, PrP UTR inh -18, Mtb UGM inh -2 and Rv3671c inh -4.
`O=C(N/N=C/c1cc(Br)c(Br)o1)c1ccc2c(c1)OCCO2` gave Mtb bLac sens 5, FadD28 FP inh -4, Vc quorum ag 0, PrP UTR inh -93, Mtb UGM inh 2 and Rv3671c inh 2.
Screening Cc1ccc(CNC(=O)[C@H](Cc2ccccc2)NC(=O)c2ccco2)cc1 returned Mtb bLac sens -6, FadD28 FP inh -1, Vc quorum ag inactive, PrP UTR inh -10, Mtb UGM inh -5 and Rv3671c inh 7.
`COc1ccccc1/C=C/C(=O)OCC(=O)N1c2ccccc2CC1C` (stereo not drawn) gave Mtb bLac sens 1, FadD28 FP inh 1, Vc quorum ag -5, PrP UTR inh -3, Mtb UGM inh 1 and Rv3671c inh -13.
`CN1CCC(N(C)C(=O)c2ccc(Cl)c(S(=O)(=O)N3CCc4ccccc43)c2)CC1` gave Mtb bLac sens -5, FadD28 FP inh -1, Vc quorum ag 1, PrP UTR inh 9, Mtb UGM inh 0 and Rv3671c inh 6.
`O=C(O)c1ccccc1-c1ccc(/C=c2\sc3nc4cc(Br)cnc4n3c2=O)o1` gave Mtb bLac sens 3, FadD28 FP inh 24*, Vc quorum ag inactive, PrP UTR inh -14, Mtb UGM inh -2 and Rv3671c inh 6.
O=C(COC(=O)c1ccc2ccccc2n1)c1ccccc1 was read as Mtb bLac sens 1, FadD28 FP inh -3, Vc quorum ag -5, PrP UTR inh -30, Mtb UGM inh 2 and Rv3671c inh 1.
`Nc1ccc(-c2c3ccc(=O)cc-3oc3cc(O)ccc23)c(C(=O)O)c1` gave Mtb bLac sens 2, FadD28 FP inh 5, Vc quorum ag -3, PrP UTR inh -2, Mtb UGM inh 45* and Rv3671c inh 5.
For Cc1ccc(C(=O)NCCNC(=O)c2cccnc2)cc1 the results were Mtb bLac sens 1, FadD28 FP inh 1, Vc quorum ag -3, PrP UTR inh -7, Mtb UGM inh 0 and Rv3671c inh -6.
Screening Cc1ccc(SCC(=O)N(Cc2nc(-c3ccccc3)no2)C(C)C)cc1 returned Mtb bLac sens 0, FadD28 FP inh 0, Vc quorum ag 25*, PrP UTR inh -133, Mtb UGM inh -1 and Rv3671c inh -9.
For COc1cc2nc(Nc3ccc(C)c(C)c3)nc(N)c2cc1OC the results were Mtb bLac sens 98, FadD28 FP inh -5, Vc quorum ag inactive, PrP UTR inh -19, Mtb UGM inh -1 and Rv3671c inh 22.
